According to PubChem BioAssay (NCATS):
Results filed as inconclusive are left out. A number with no mark means an inactive call. Activity calls are given as the source filed them. Calls follow the shape of the dose curve; as a rule, active = well fitted inhibition curve with a large enough effect; inconclusive = small, poorly fitted or top-dose-only effect; inactive = flat fitted curve, though single readings scatter.

What follows are compounds tested on HaCat (assay: Cytotoxic Profiling of Annotated Libraries Using Quantitative High-Throughput Screening (AID 1296008; also: nearly all actives have a fitted effect of over 60% in size)). Details: Five cell lines viability, CellTiter-Glo ATP luminescence, 48-72 h; max response: hits give low values.
How it was run: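 Compounds were pin-transferred onto cells and incubated 48 or 72 hr at 37 degree Celsius, 95% humidity. CellTiter-Glo was added, plates sat 10 min at room temperature, then ATP-coupled luminescence was imaged as the viability read-out.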
% is scaled to controls: 0 for no effect and ±100 for the full control effect; potency is read from the fitted curve at half-maximal effect.

For `COc1c2c(c(C)c3c1C(=O)OC3)OC1(C)CC(O)C(C(C)(C)O)C(C)(CCC(=O)O)C1C2` (configuration not stated), which max response is on record?
The max response was -1.29%.

`C1CCC[C@H]2CCCN3CC[C@@H](CCCCCC[C@@H]4CCCN5CC[C@@H](CC1)O[C@@H]45)O[C@@H]23` was tested. Which max response did it give?
The max response was -0.73%.

`CC1C(=O)OCC2=CCN3CCC(OC(=O)C(C)(O)C1(C)O)C23` (configuration not stated) was tested. Which max response did it give?
Its max response is -22.6%.

`CC/C=C/CC1=C(CCCCC(CCC(=O)O)OC(C)=O)CCC1=O` (configuration not stated) was tested. Which max response did it give?
The max response was -33.4%.

For `OC[C@@]1(O)CO[C@@H](OC[C@H]2O[C@@H](Oc3c[nH]c4ccccc34)[C@H](O)[C@@H](O)[C@@H]2O)[C@@H]1O`, which max response is on record?
Its max response is -26.1%.

How did the max response turn out when `COc1ccc(C2(O)CCC(N3CC[C@@H](NC(=O)CNC(=O)c4cccc(C(F)(F)F)c4)C3)CC2)cn1` (some centres not stated) was run?
The max response was 0.0677%.

How did the outcome turn out when `COc1cc(OC)cc(C(=O)Nc2ccc(Cl)c(-c3nc4ccc(N(C)C)cc4[nH]3)c2)c1` was run?
The outcome was “inactive”.

`C[C@@H]1COCCN1c1cc(C2(S(C)(=O)=O)CC2)nc(-c2cccc3[nH]ccc23)n1` was tested. Which Potency did it give?
Its Potency is 5.8 µM (active).

For `CCN1CCN(Cc2ccc(NC(=O)c3ccc(C)c(NC(=O)c4cncc(-c5cccs5)c4)c3)cc2C(F)(F)F)CC1`, which Potency is on record?
The Potency was 0.92 µM (active).

With `Cc1cc(C)nc(NS(=O)(=O)c2ccc(NC(=S)NC(=O)COc3ccc(Br)cc3Cl)cc2)n1` as the compound, how does the max response read?
Its max response is -3.13%.

How did the Potency turn out when `CC(Nc1ncnc2nc[nH]c12)c1cc2cccc(Cl)c2c(=O)n1-c1ccccc1` (configuration not stated) was run?
The Potency was 20.6 µM (active).

`CC1=C(C)C(=O)OC(C(C)C2CCC3C4CC=C5CC(OC6OC(COC7OC(CO)C(O)C(O)C7O)C(O)C(O)C6O)CC(O)C5(C)C4CCC23C)C1` (configuration not stated) was tested. Which max response did it give?
Its max response is -17.7%.
